We go through 88 molecules from paper PMC4336329 (PLoS ONE, 2015).

The campaign covered roughly 310,000 compounds. About 14,000 (4.5%) showed an effect of 50% or more. The effect is printed as a negative number. For the sample, strong results were picked, then their nearest neighbours and some compounds at random.
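Also: peak tail current of the secondary pulse compared with the same well before compound.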

The assay deals with human ether-à-go-go-related gene (hERG) potassium channel (human, UniProt Q12809). The assay is described as follows: primary screen, population patch clamp on CHO cells stably expressing hERG; higher = less effect of the substance.
Sequence of human ether-à-go-go-related gene (hERG) potassium channel (Q12809 whole entry, looked up): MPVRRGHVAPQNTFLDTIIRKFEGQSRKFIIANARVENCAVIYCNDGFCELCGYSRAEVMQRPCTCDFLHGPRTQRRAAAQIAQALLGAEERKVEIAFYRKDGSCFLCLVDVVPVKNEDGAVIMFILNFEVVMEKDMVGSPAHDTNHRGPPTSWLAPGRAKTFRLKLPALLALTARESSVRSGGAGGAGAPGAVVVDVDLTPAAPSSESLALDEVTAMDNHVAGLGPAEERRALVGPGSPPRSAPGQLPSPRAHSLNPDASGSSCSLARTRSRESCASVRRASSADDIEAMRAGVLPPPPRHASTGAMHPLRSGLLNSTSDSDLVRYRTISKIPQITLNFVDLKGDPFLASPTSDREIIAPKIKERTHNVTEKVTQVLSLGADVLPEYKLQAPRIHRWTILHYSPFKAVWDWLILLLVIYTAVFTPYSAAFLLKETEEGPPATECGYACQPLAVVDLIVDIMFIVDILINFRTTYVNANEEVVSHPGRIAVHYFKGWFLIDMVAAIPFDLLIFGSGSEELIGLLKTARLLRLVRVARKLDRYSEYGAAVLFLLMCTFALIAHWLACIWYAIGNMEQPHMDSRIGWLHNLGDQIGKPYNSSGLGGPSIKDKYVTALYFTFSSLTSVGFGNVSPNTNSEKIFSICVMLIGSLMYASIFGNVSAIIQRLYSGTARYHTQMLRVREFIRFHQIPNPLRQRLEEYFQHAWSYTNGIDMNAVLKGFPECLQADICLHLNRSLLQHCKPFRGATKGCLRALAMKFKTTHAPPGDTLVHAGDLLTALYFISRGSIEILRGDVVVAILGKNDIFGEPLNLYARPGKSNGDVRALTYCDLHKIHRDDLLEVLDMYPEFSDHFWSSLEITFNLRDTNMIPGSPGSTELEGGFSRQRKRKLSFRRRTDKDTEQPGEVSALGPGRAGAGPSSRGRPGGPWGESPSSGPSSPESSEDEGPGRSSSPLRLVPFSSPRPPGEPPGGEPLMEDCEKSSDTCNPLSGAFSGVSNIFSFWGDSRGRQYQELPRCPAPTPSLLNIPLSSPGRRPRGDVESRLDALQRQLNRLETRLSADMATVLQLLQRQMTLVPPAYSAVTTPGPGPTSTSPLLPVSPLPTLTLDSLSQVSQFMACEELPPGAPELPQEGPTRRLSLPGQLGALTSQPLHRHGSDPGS
Take `O=C(NC1CCS(=O)(=O)C1)N1CCCCC1` (stereo not shown): the “hERG current change (%, negative = inhibition) at 10uM” value is 13.2%. The value for `COc1cc(Cl)c(CC(=O)c2c[nH]c3ccccc23)cc1OC` was 15.9%. The result for `CCN1CCCC(NC(=O)c2cc([N+](=O)[O-])ccc2OC)C1.Cl.O` (stereo not shown) reads -11.8%; that for `COc1ccc(C(=O)OCC(=O)NCC2CCCO2)cc1` (stereo not shown), 17.7%; that for `COc1ccc(N2CCN(c3cc(C)c4cccc(C)c4n3)CC2)cc1`, 22.7%. With `O=C(Cn1nc(-c2ccccc2)nc1-c1ccccc1)OC1CCCCC1`, the “hERG current change (%, negative = inhibition) at 10uM” value was found to be 7.88%. The result for `Cc1ccc(NC(=O)Cn2c(/C=C/c3ccccc3)nc3ccccc32)cc1C` reads -0.723%; that for `Cc1cc(C)cc(Nc2cc(C)nc3nc(C)nn23)c1`, -14.7%; that for `Cc1ccc(NC(=O)OCCN2CCN(S(=O)(=O)c3ccc(C)cc3)CCC2=O)cc1`, -18.5%. The value for `COc1ccc(NC(=O)CSc2n[nH]c(-c3ccco3)n2)cc1` was -2.42%; that for `CC(C)(C)n1nnnc1C(c1cccc(C#N)c1)N1CCCCCC1` (stereo not shown) was -4.75%. The result for `Clc1ccc(SCc2nc3ccccc3[nH]2)cc1` reads -11.2%; that for `COc1cccc(-c2onc3ccc(C(=O)/C=C/N(C)C)cc23)c1`, -31.4%. In the case of `CCC(=O)Nc1ccc(C(=O)N/N=C/c2ccccc2[N+](=O)[O-])cc1`, the “hERG current change (%, negative = inhibition) at 10uM” value was 14.1%. The result for `Cc1nc2nc(SCc3ccc([N+](=O)[O-])cc3)[nH]c2cc1Br` reads 1.02%. With `Fc1cccc(Cc2noc(CN3CCSCC3)n2)c1`, the “hERG current change (%, negative = inhibition) at 10uM” value was 29.1%. The result for `Nc1nc(NC(=O)c2cccnc2)nn1-c1ccccc1` reads 18.8%; that for `O=C(NC(=S)Nc1ccccc1N1CCCCC1)c1ccc(-c2cccc([N+](=O)[O-])c2)o1`, 4.88%; that for `Cc1cc(OCCCCCN2CCCC2)ccc1Cl.O=C(O)C(=O)O`, -77.2%.

Take `c1ccc(CSc2nnc(-c3ccco3)n2Cc2ccccc2)cc1`: the “hERG current change (%, negative = inhibition) at 10uM” value was -46%. Turning to `O=C(NCC1(N2CCCCC2)CCCCC1)c1cccc(NS(=O)(=O)c2ccccc2)c1`, the “hERG current change (%, negative = inhibition) at 10uM” value is reported as -64.4%. The value for `Cc1ccc(COCCN2CCN(S(=O)(=O)c3ccc(C)cc3)CCC2=O)cc1` was 6.17%; that for `COc1ccc(C(C)NC(=O)CCc2ccccc2)cc1` (stereo not shown) was 10%.

In the case of `COc1ccc(N2CCN(C(=O)c3ccc(C)c(NC(=O)c4ccco4)c3)CC2)cc1`, the “hERG current change (%, negative = inhibition) at 10uM” value is -74.8%. The result for `C#CCOCCOCCOCCNc1nc(N2CCN(C(=O)CCCCCCCCCCNC(=O)Cn3cc(C[C@@H](C)O)nn3)CC2)nc(N2CCN(C(=O)CCCCCCCCCCNC(=O)[C@H](CCCCN)n3cc(CCCC(=O)O)nn3)CC2)n1` reads -1.72%.

On to `O=C(Nc1ccccc1N1CCOCC1)c1cccc([N+](=O)[O-])c1`, for which the “hERG current change (%, negative = inhibition) at 10uM” value stood at -17.7%. The result for `CC(OC(=O)c1cc(S(=O)(=O)N2CCOCC2)ccc1Br)C(=O)N1CCOCC1` (stereo not shown) reads -12%; that for `Cc1ccc(CNC(=O)CN2C(=O)COc3ccc(S(=O)(=O)N4CCCCC4)cc32)o1`, 16%. The result for `O=C(c1ccc(Br)s1)N1CCN(Cc2ccc3c(c2)OCO3)CC1` reads -36.3%; that for `COc1ccc(S(=O)(=O)N2CCCCCC2)cc1C(=O)N(C)Cc1cccs1`, -40.5%; that for `COc1cccc(C(=O)Nc2cc([N+](=O)[O-])ccc2N2CCN(C)CC2)c1`, -71.7%. The result for `COCCCNC(=O)c1cn(-c2cccc(OC)c2)c(=O)c2ccccc12` reads 18.1%; that for `CCn1cc(C(=O)NCc2ccco2)c(=O)c2cc(F)c(N3CCN(C(=O)c4ccco4)CC3)cc21`, -26.4%; that for `CN(C)CC(O)CN(c1ccccc1)c1ccccc1` (stereo not shown), -54%. For `Cc1ccnc(NC(=O)C2CCN(S(=O)(=O)c3ccc(Cl)c(C(F)(F)F)c3)CC2)c1`, the “hERG current change (%, negative = inhibition) at 10uM” value is reported as -14.2%. The value for `CCOC(=O)c1c(CN2CCN(c3ccccc3)CC2)oc2cc(Br)c(O)cc12.Cl` was 14.3%; that for `COc1ccc(C)cc1NC(=O)CN1C(=O)COc2ccc(S(=O)(=O)N3CCC(C)CC3)cc21` was 26.3%. The value for `CC1CN(C(=O)CCC(=O)NCCCN2CCN(Cc3ccccc3)CC2)c2cc(Cl)ccc2O1` (stereo not shown) was -76.1%; that for `Cc1ccc(S(=O)(=O)N2CCN(Cc3ccccc3C(F)(F)F)CC2)cc1` was -5.53%. The value for `CCc1ccc2nc(Nc3nc(COC)cc(=O)[nH]3)nc(C)c2c1` was -73.3%; that for `CC(C)(C)c1ccc(C(=O)Nc2ccc(O)c3c(=O)cc(-c4ccccc4Cl)oc23)cc1` was -3.26%.

Regarding `O=C(COc1ccccc1)N1CCN(C(=O)c2ccc([N+](=O)[O-])cc2)CC1`, the “hERG current change (%, negative = inhibition) at 10uM” value is given as -62.4%.

`CCN(CC)CCCN(Cc1cc2cc3c(cc2[nH]c1=O)OCO3)C(=S)NCCOC`: the “hERG current change (%, negative = inhibition) at 10uM” value is listed as 5.4%. The value for `CCCCOc1ccc(C(=O)OC2CC(C)N(C)CC2C)cc1` (stereo not shown) was -25.4%. The value for `CC1CCN(S(=O)(=O)c2cccc(C(=O)Nc3ccccc3)c2)CC1` was -9.3%; that for `CC(=O)Nc1ccc(S(=O)(=O)Nc2cc3c(cc2C(C)=O)OCO3)cc1` was 20.7%; that for `COc1ccc(CCNC(=S)N2CCN(S(=O)(=O)c3ccc(Cl)cc3)CC2)cc1` was 22%. The value for `O=c1[nH]c(SCc2ccc(Cl)cc2)nc2ccsc12` was -67%; that for `CCNc1nc(CC)nc2c1oc1ccccc12.Cl` was -11.5%; that for `Cc1ccccc1C(=O)NC1CCN(CC(=O)NCc2cccs2)CC1` was 6.14%. For the molecule `CCOc1c2ccccc2nn1CCOC`, the “hERG current change (%, negative = inhibition) at 10uM” value is reported as 5.42%. As for `Cc1ccc(NC(=O)c2ccc3c(=O)n4c(nc3c2)CCCCC4)cc1F`, the “hERG current change (%, negative = inhibition) at 10uM” value was -24.6%. The value for `CCOC(=O)c1sc(N(Cc2ccccc2)C(=O)COC(=O)c2ccccc2O)nc1C` was -5.14%; that for `Cc1[nH]nc(Nc2ccc(O)cc2)c1[N+](=O)[O-]` was 23.6%. The result for `CCc1ccc(CN(C)C(=O)c2cc(S(=O)(=O)N3CCOCC3)ccc2N2CCCC2)cc1` reads -50.1%; that for `COC(=O)c1ccc(CNC(=O)C2CCC(=O)N(Cc3cccc(F)c3)C2)cc1` (stereo not shown), -12.7%. The value for `CCOC(=O)C1(CCCc2ccccc2)CCN(C(=O)CN2CCOC2=O)CC1` was 6.35%; that for `CCCCCCNC(=O)CCc1nc2cccnc2n1Cc1ccc(OC)cc1` was -63.6%.

`CC(=O)O[C@@]12CO[C@@H]1C[C@H](OC1OCC(O)C(O)C1O)[C@@]1(C)C(=O)[C@H](O)C3=C(C)[C@@H](OC(=O)[C@H](O)[C@@H](NC(=O)c4ccccc4)c4ccccc4)C[C@@](O)([C@@H](OC(=O)c4ccccc4)C12)C3(C)C` (stereo partly shown): the “hERG current change (%, negative = inhibition) at 10uM” value turned out to be -7.05%. The result for `CCOC(=O)N1CCC(N2Cc3cccc(C(=O)NCc4ccc(C)cc4)c3C2=O)CC1` reads -42.6%; that for `COCCN(C(=O)c1ccccc1)c1nc(-c2ccc(OC)cc2)cs1`, 28.5%; that for `Cc1cccc(C)c1OC(=O)Cc1ccccc1[N+](=O)[O-]`, -4.62%.

As for `O=c1c2ccccc2nc(-c2ccco2)n1CCCn1ccnc1`, the “hERG current change (%, negative = inhibition) at 10uM” value is -53.9%. Turning to `CC1CCCCN1C(=O)COC(=O)c1ccc2c(c1)C(=O)N(Cc1ccco1)C2=O` (stereo not shown), the “hERG current change (%, negative = inhibition) at 10uM” value was -34.9%. The value for `COc1ccc2nc(NC(=O)CSCc3c(C)noc3C)sc2c1` was 1.24%; that for `COc1ccc(OC)c(NC(=O)c2ccccc2SC)c1` was -40.2%; that for `COc1cc2c(cc1OC)CN(Cc1cc(=O)oc3cc(C)c(C)cc13)CC2` was -37.6%. As for `CCOC(=O)C1(Cc2ccccc2)CCN(Cc2cc(OC)c3c(c2)OCO3)CC1`, the “hERG current change (%, negative = inhibition) at 10uM” value was -60.7%. The value for `CCN(Cc1ccccc1)C(=O)C1CCN(CC2CC=CCC2)CC1.O=C(O)C(=O)O` (stereo not shown) was -46.9%; that for `CC(C)(C)n1nc2c(c1NC(=O)c1ccc(F)c(F)c1)CS(=O)(=O)C2` was 3.79%. The value for `CCc1nnc(NC(=O)CSc2nc3[nH]c(=O)cc(O)c3s2)s1` was -0.838%. For the molecule `COc1ccc(NC(=O)CN(C)C(=O)C2CC(=O)N(Cc3ccc(C)cc3)C2)cc1` (stereo not shown), the “hERG current change (%, negative = inhibition) at 10uM” value was 4.41%.

For the molecule `COc1ccccc1NC(=O)CSc1nnc(C)n1CCc1ccccc1`, the “hERG current change (%, negative = inhibition) at 10uM” value came to -14.3%.

As for `CCN(CC)C(=O)c1cn(-c2ccccc2)nc1-c1ccc2c(c1)OCCO2`, the “hERG current change (%, negative = inhibition) at 10uM” value amounted to -3.56%. The value for `CC(=O)N1c2ccc(S(=O)(=O)N3CCC(C(=O)NC4CCC(C)CC4)CC3)cc2CC1C` (stereo not shown) was 17.3%; that for `O.O=C(NCc1nc2ccccc2[nH]1)c1ccc(Cl)c(S(=O)(=O)N2CCCC2)c1` was -14.3%. The result for `Cc1ccc(C(=O)Nc2ccccc2C(=O)O)cc1S(=O)(=O)NCc1ccccc1` reads 9.8%; that for `Cc1onc(-c2ccccc2)c1C(=O)NCc1ccc(Cl)cc1`, 13.8%; that for `CN(C)c1ccc(C2N(C(=O)N3CCOCC3)CCN2S(=O)(=O)c2ccccc2)cc1` (stereo not shown), 3.98%.

As to `O=C(Nc1cccc(C(F)(F)F)c1)C1CCCN(c2ncccn2)C1` (stereo not shown), the “hERG current change (%, negative = inhibition) at 10uM” value is given as -53.4%. Regarding `CS(=O)(=O)N(Cc1ccccc1)c1ccccc1C(=O)N1CCN(c2ccccc2)CC1`, the “hERG current change (%, negative = inhibition) at 10uM” value is on record as -46.6%. For the molecule `O=C(N/N=C1\CCS(=O)(=O)c2ccc(F)cc21)c1ccc([N+](=O)[O-])cc1`, the “hERG current change (%, negative = inhibition) at 10uM” value was -19.6%. The result for `Cc1cc2ccccn2c1C(=O)c1ccc(NN)c([N+](=O)[O-])c1` reads -6.4%. The result for `CCOC(=O)CNC(=S)N(CCCN1CCCC1)Cc1cccs1` reads -53.6%; that for `O=C(NC(=S)Nc1ccccc1N1CCCC1)c1ccc(-c2cccc([N+](=O)[O-])c2)o1`, -26.7%; that for `CCOc1ccccc1N(CC(=O)NC(C)(C)C)C(=O)CCC(=O)Nc1nccs1`, -4.92%. The value for `Cc1cc(/C=C2\SC(=O)N(C)C2=O)c(C)n1-c1ccc(S(N)(=O)=O)cc1` was 13.3%; that for `O=C(CN1CCN(S(=O)(=O)N2CCCCC2)CC1)Nc1ccc(Cl)c(Cl)c1` was -28.2%.
